Assay outcomes deposited in PubChem by several laboratories.
NLRP3 yeast inh – blocks the NALP3 inflammasome reconstituted in yeast. inhibition, % at 10 µM. AID 2825. Yeast reconstituted NLRP3/ASC/caspase-1, beta-gal luminescence, 24 h. 0.39% of 330,000 active;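 active = inhibition of 50% or more; inactive = inhibition below 50%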
TIM10 inh – growth inhibitors of TIM10 yeast strain. S. cerevisiae TIM10 strain growth, BacTiter-Glo luminescence, 24 h. inhibition, % at 10 µM. 1.4% of 330,000 active. AID 463195;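 active = inhibition of 40% or more at the single tested concentration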;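 also: wild-type TIM10 isogenic control strain grown at permissive 25 °C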
tim23-1 inh – growth inhibitors of tim23-1 mutant yeast; S. cerevisiae tim23-1 growth, BacTiter-Glo luminescence, 24 h; inhibition, % at 20 µM; 1.3% of 330,000 active; AID 463212;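 active = growth inhibition of the mutant yeast at or above 50%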;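 also: temperature-sensitive mutant grown at 25 °C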
tim10-1 inh – tim10-1 yeast growth inhibition; S. cerevisiae tim10-1 ts strain growth, BacTiter-Glo, 24 h; inhibition, % at 20 µM; 2.2% of 330,000 active;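 active = inhibition of at least 40%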;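 also: mutant grown at 25 °C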
CR mimetic SO – lowers age-related superoxide in aged yeast cells | S. cerevisiae aged cells, superoxide DHE fluorescence; hits give low values | superoxide response (% of plate mean), % at 10 µM | 0.18% of 330,000 active;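 active = superoxide response under a set limit, about three screen SD below normal, cut at about 65% in these data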;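 also: yeast aged for seven days with compound at 30 °C before DHE staining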
NALP3 yeast conf – NALP3 inhibition confirmation in yeast; shares compounds with NLRP3 yeast inh; yeast expressing human NALP3, luminescence; inhibition, % at 10 µM; 81% of 1,300 active; in the data active = inhibition above about 48%
Casp1 ASC ctr – counter-screen for NALP3 inhibitors: yeast caspase-1-ASC. shares compounds with NLRP3 yeast inh. yeast expressing Caspase-1-ASC, luminescence counter screen. inhibition, % at 10 µM. 66% of 1,000 active
NALP3 yeast rt – confirmation retest of NALP3 inhibitors in yeast | shares compounds with NLRP3 yeast inh | yeast expressing human NALP3, luminescence read-out | inhibition, % at 10 µM | 53% of 1,000 active
Hits are given with their value; – = inactive; · = not tested or not shown. This is a sample that favours compounds with a hit; in the whole collection about 3.8% have one here. Rule as the data show it, unless noted: active = inhibition above about 50%; inactive = the rest.

SMILES	NLRP3 yeast inh	TIM10 inh	tim23-1 inh	tim10-1 inh	CR mimetic SO	NALP3 yeast conf	Casp1 ASC ctr	NALP3 yeast rt
CCN(CC)S(=O)(=O)c1cc(C)c(C)cc1Br	58	–	–	–	–	54	53	–
COc1ccc(CNC(=O)[C@]2(C)CCC[C@@]3(C)C4CC[C@@]5(C)C[C@]4(CCC32)CC5=O)cc1 (stereo partly specified)	51	–	–	–	–	–	·	·
CCOc1ccc(N2CC(C(=O)N3CCc4ccccc43)CC2=O)cc1 (stereo unspecified)	–	–	–	–	–	·	·	·
O=C(CC1C(=O)NCCN1Cc1cccc(Oc2ccccc2)c1)NCCc1ccccn1 (stereo unspecified)	–	–	–	–	–	·	·	·
CC1(C)CC(=O)/C(=C\c2cccc([N+](=O)[O-])c2)C(C)(C)N1	59	–	–	–	–	55	–	–
N#Cc1nc(COc2ccccc2)oc1N1CCCC1	74.6	–	–	–	–	48.6	79.3	63.5
Cc1ccc(Nc2nc(N)c3ccccc3n2)cc1Cl	55	–	–	–	–	65	–	–
O=C(O)/C=C/C(=O)N1CCN(c2cccc(Cl)c2)CC1	–	–	–	–	–	·	·	·
O=C(C1CCN(S(=O)(=O)c2ccc(Br)s2)CC1)N1CCc2ccccc21	55	–	–	–	–	64	61	–
Cn1nc(-c2ccccc2)c(C(=O)Nc2ccc(Cl)cc2)c1Cl	81	–	–	–	–	86	55	–
COc1cccc2oc3cc(C#CC4(O)CCCCC4)ccc3c(=O)c12	56.5	–	–	–	–	59.8	62.2	–
Clc1ccc(/C=C/c2nc3ccccc3[nH]2)cc1	54	–	–	–	–	77	54	71
CC(c1ccccn1)N(CCN(C)C)C(=S)Nc1cccc(F)c1 (stereo unspecified)	–	–	–	–	–	·	·	·
Cc1ccc(C)c(N2CCN(C(=O)c3ccc4nc(N5CCOCC5)sc4c3)CC2)c1	–	–	–	–	–	·	·	·
CCCc1nc(SCc2cccnc2)c2c(=O)n(C)c(=O)n(C)c2n1	54	–	–	–	–	66	57	–
O=C(CP(=O)(c1ccccc1)c1ccccc1)N/N=C/c1cc(Br)cc(Br)c1O	–	–	–	–	–	·	·	·
CSc1ccccc1OCc1cc(C(=O)N2CCSCC2)no1	–	–	–	–	–	·	·	·
CN(CC(=O)Nc1ccc(C#N)cc1)Cc1ccc(Cl)cc1Cl	65	–	–	–	–	59	59	–
O=C(O)CC1NC(=O)N(C2CCCCC2)C1=O (stereo unspecified)	–	–	–	–	–	·	·	·
N#Cc1nc(COc2ccc(Br)cc2)oc1N1CCCC1	53.9	–	–	–	–	61.8	50.5	–
COc1cccc(NS(=O)(=O)c2ccc(Br)s2)c1	53	–	–	–	–	63	–	–
O=C(c1ccc(NS(=O)(=O)c2ccc(F)cc2)cc1)N1CCOCC1	–	–	–	–	–	·	·	·
CCNC(=O)COC(=O)c1csc2c1CCCC2	56.4	–	–	–	–	–	·	·
COc1ccccc1N1CCN(c2nccc(C)n2)CC1	51	–	–	–	–	63	52	–
CCCOC1CCCN(C(=O)c2cc(COc3ccc(-n4cncn4)cc3)on2)C1 (stereo unspecified)	–	–	–	–	–	·	·	·
SMILES	NLRP3 yeast inh	TIM10 inh	tim23-1 inh	tim10-1 inh	CR mimetic SO	NALP3 yeast conf	Casp1 ASC ctr	NALP3 yeast rt
COc1ccc(C[C@@H]2CN3C(=NC[C@@H]3C)N2C[C@H](C)NC(=O)c2ccc(C)c(Br)c2)cc1	–	–	–	–	–	·	·	·
COc1ccccc1NS(=O)(=O)c1cc(NC(=O)c2cccc(S(=O)(=O)N(C)C)c2)ccc1N1CCOCC1	–	–	–	–	·	·	·	·
CCOc1ccc(NC(=O)c2csc3c2CCCC3)cc1	52.4	–	–	–	–	–	·	·
CCCC(=O)NC(=S)Nc1cccc(NC(=O)c2ccccc2)c1	–	–	–	–	–	·	·	·
O=C(/C=C/c1ccc(F)cc1)N1CCN(c2ncccn2)CC1	–	–	–	–	–	·	·	·
Cc1nn(-c2ccc(Cl)c(Cl)c2)c(=O)c2ccccc12	–	–	–	–	–	·	·	·
CC1Cc2nc(SCC(=O)OCc3ccccc3)n(C)c(=O)c2S1 (stereo unspecified)	59	–	–	–	–	70	–	–
CCOC(=O)c1cnc2ccc(OC)cc2c1NCc1ccccc1	–	–	–	–	–	·	·	·
Cc1noc(C)c1C(=O)Nc1nc2ccccc2s1	50	–	–	–	·	49	–	–
COc1ccc(OCC(=O)NCCCNC(=O)COc2ccc(OC)cc2)cc1	–	–	–	–	–	·	·	·
N/C(=N\OC(=O)COc1cc(Cl)c(Cl)cc1Cl)c1ccccn1	–	–	–	–	–	·	·	·
Clc1nnc(N/N=C/c2ccccc2)c2ccccc12	60	–	–	–	–	71	–	–
CC1CCCCN1S(=O)(=O)c1cnc(Cl)c(Br)c1 (stereo unspecified)	55	–	–	–	–	54	·	·
FC(F)(F)c1ccc(/C=N/NC(=S)NC2CCCCC2)cc1	–	–	–	–	–	·	·	·
CN(CCc1ccccn1)S(=O)(=O)c1ccc(F)cc1	–	–	–	–	–	·	·	·
Oc1c(N=Nc2ccccc2)sc2ccccc12	51	–	–	–	–	71	·	·
O=C(Cc1nc2ccccc2[nH]1)c1ccc(Cl)cc1	–	–	–	–	–	·	·	·
NNC(=O)c1ccc(Cn2cc(Cl)cn2)o1	–	–	–	–	–	·	·	·
O=C1CC(N2CCN(c3ccc(F)cc3)CC2)C(=O)N1c1ccc2c(c1)OCO2 (stereo unspecified)	–	–	–	–	–	·	·	·
COC(=O)C1=CN(Cc2ccc(OC)cc2)C=C(C(=O)OC)C1c1cc(OC)c(OC)c(OC)c1	–	–	–	–	–	·	·	·
CCCCN(C(=O)c1oc2ccc(OCC)cc2c1C)c1c(N)n(CC(C)C)c(=O)[nH]c1=O	–	–	–	–	–	·	·	·
CCCCCCO	–	–	–	–	–	·	·	·
CN1CCN(c2oc(COc3ccc(-c4ccccc4)cc3)nc2C#N)CC1	59.6	–	–	–	–	50.2	75.8	64.5
COc1ccc(Cn2c(=O)sc3ccccc3c2=O)cc1	50.6	–	–	–	·	59.5	60.0	–
N#Cc1ccc(NC(=O)Nc2ccc(Cl)cc2)cc1	72	–	–	–	–	57	–	60
SMILES	NLRP3 yeast inh	TIM10 inh	tim23-1 inh	tim10-1 inh	CR mimetic SO	NALP3 yeast conf	Casp1 ASC ctr	NALP3 yeast rt
C=CCNc1nc(Cl)nc(Nc2ccc(OCC)cc2)n1	52	–	–	–	–	–	–	–
CCOC(=O)C1=C(C)N=c2s/c(=C3/C(=O)Nc4ccccc43)c(=O)n2C1c1ccc(C)cc1 (stereo unspecified)	–	–	–	–	–	·	·	·
Nc1cc(N2CCCCC2)c([N+](=O)[O-])cc1Cl	50.5	–	–	–	–	–	·	·
O=C(Nc1ccc(Cl)c(Cl)c1)c1ccccc1	–	–	–	–	–	·	·	·
COc1ccc(-n2c(=O)c3ccccc3n(CC(=O)NCC3CCCO3)c2=O)cc1 (stereo unspecified)	–	–	–	–	–	·	·	·
O=C(NCC1CCCO1)C1CC(=O)N(c2cccc(Cl)c2)C1 (stereo unspecified)	–	–	–	–	–	·	·	·
CC(C)(C)NC(=O)C(c1ccccn1)N(C(=O)C1CSC(=O)C1)c1cccc(F)c1 (stereo unspecified)	–	–	–	–	–	·	·	·
O=C(Nc1ccc(Cl)cc1)Nc1ccc(Cl)c(Cl)c1	72	–	–	–	–	72	–	–
